Reference: PubChem BioAssay (NCI)
Compounds without any hit were thinned out: in the full panel of roughly 79,000, 15% have a hit. Calls of active or inactive are those of the source. Rule as the data show it: active = growth inhibition above about 70%; inactive = the rest. Where a SMILES comes first, the peptide text is derived from it. The star is where a group is joined. Fmoc = O=C(OCC1c2ccccc2-c2ccccc21)*; Boc = CC(C)(C)OC(=O)*

Key:
[1] = NCI Yeast Anticancer Drug Screen. Data for the rad50 strain (AID 155);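 also: 0% = growth of vehicle-only cultures of the same strain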; settings: S. cerevisiae rad50 strain growth inhibition, hits give high values
In short: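 Vehicle-treated cultures provide the reference for the growth inhibition reported for compound-exposed, repair-deficient yeast.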

[2] = NCI Yeast Anticancer Drug Screen. Data for the mec2-1 strain (AID 157); settings: S. cerevisiae mec2-1 strain, hits give high values
In short: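 Strain: mec2-1 (DNA repair/cell cycle alteration). Compound exposure, then growth measured; inhibition expressed relative to vehicle.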

[3] = NCI Yeast Anticancer Drug Screen. Data for the sgs1 mgt1 strain (AID 161);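 also: 0% = growth of cultures given vehicle only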; settings: S. cerevisiae sgs1 mgt1 strain, hits give high values
In short: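 Inhibition of yeast growth, normalised to vehicle-treated controls, is reported for a strain bearing genetic alterations in DNA damage repair.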

[4] = NCI Yeast Anticancer Drug Screen. Data for the cln2 rad14 strain (AID 165);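 also: 0% = growth equal to vehicle treated cultures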; settings: S. cerevisiae cln2 rad14 strain, hits give high values
In short: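 Compounds are applied to the cln2 rad14 yeast strain, and growth is then compared with that of vehicle-treated cultures to give inhibition.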

[5] = NCI Yeast Anticancer Drug Screen. Data for the bub3 strain (AID 167); settings: S. cerevisiae bub3 mutant strain, hits give high values
In short: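 Mutant yeast screening strain plus compound; vehicle-treated cultures serve as the 0% inhibition reference.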

[6] = NCI Yeast Anticancer Drug Screen. Data for the mlh1 rad18 strain (AID 175); settings: S. cerevisiae mlh1 rad18 strain growth inhibition, hits give high values
In short: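 Read-out is yeast growth inhibition, calculated against vehicle-only controls. The compound was applied to a strain engineered with DNA damage repair alterations.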

[7] = at 5.0 µM (retest, dose inferred, filed as 0.5)
[8] = at 50.0 µM (retest, dose inferred, filed as 5.0)

Measured: growth inhibition

CC(C)(C)OC(=O)NCCCCC(NC(=O)OCC1c2ccccc2-c2ccccc21)C(=O)N1CCCC1C(=O)NCC(N)=O (stereo not drawn) (Fmoc-Lys(Boc)-Pro-Gly-NH2; configuration not given here)
inactive: [1]; [7] 10% | [2]; [7] 13% | [3]; [7] 5% | [4]; [7] 10% | [5]; [7] -10% | [6]; [7] 19%
active: [1]; [8] 98% | [1]; at 50.0 µM 86.8% | [2]; [8] 95% | [2]; at 50.0 µM 94.4% | [3]; [8] 89% | [3]; at 50.0 µM 90.3% | [4]; [8] 91% | [4]; at 50.0 µM 82.8% | [5]; [8] 97% | [5]; at 50.0 µM 93.1% | [6]; [8] 97% | [6]; at 50.0 µM 93.3%

CCCC(=O)Oc1ccc(-c2ccc(Br)cc2)cc1
active: [1]; [8] 93% | [1]; at 50.0 µM 92.8% | [2]; [8] 93% | [2]; at 50.0 µM 93.6% | [3]; [8] 88% | [3]; at 50.0 µM 88.8% | [4]; [8] 93% | [4]; at 50.0 µM 90.2% | [5]; [8] 95% | [5]; at 50.0 µM 89.8% | [6]; [8] 94% | [6]; at 50.0 µM 95.8%
inactive: [1]; [7] 4% | [2]; [7] 11% | [3]; [7] 3% | [4]; [7] -6% | [5]; [7] 39% | [6]; [7] -7%

COc1ccc(CN2CCCN(Cc3ccc(OC)cc3OC)C2c2cc(Br)ccc2O)c(OC)c1
active: [1]; [8] 98% | [1]; at 50.0 µM 99% | [2]; [8] 100% | [2]; at 50.0 µM 95.2% | [3]; [8] 99% | [3]; at 50.0 µM 99.2% | [4]; [8] 94% | [5]; [8] 98% | [6]; [8] 99% | [6]; at 50.0 µM 98.7%
inactive: [1]; [7] 31% | [2]; [7] 18% | [3]; [7] 27% | [4]; [7] 12% | [4]; at 50.0 µM 57.2% | [5]; [7] 15% | [5]; at 50.0 µM 27.9% | [6]; [7] 63%

O=C(CCCN1CCC2(CC1)CC(c1ccccc1)OC2=O)c1ccc(F)cc1 (stereo not drawn)
inactive: [1]; [7] 48% | [2]; [7] 33% | [2]; [8] 65% | [3]; [7] 44% | [4]; [7] 41% | [5]; [7] 39% | [6]; [7] 34% | [6]; [8] 63%
active: [1]; [8] 76% | [1]; at 50.0 µM 86.3% | [2]; at 50.0 µM 87.9% | [3]; [8] 87% | [3]; at 50.0 µM 94.7% | [4]; [8] 84% | [4]; at 50.0 µM 89.8% | [5]; [8] 90% | [5]; at 50.0 µM 95.2% | [6]; at 50.0 µM 95.9%

O=C(NC(c1ccccc1)N1CCOCC1)c1ccccc1 (stereo not drawn)
active: [1]; at 50.0 µM 99% | [2]; at 50.0 µM 95.6% | [3]; at 50.0 µM 96.3% | [4]; at 50.0 µM 76.9% | [5]; at 50.0 µM 83.4% | [6]; at 50.0 µM 98.8%
inactive: [1]; [7] 2% | [1]; [8] -1% | [2]; [7] -7% | [2]; [8] 7% | [3]; [7] 0% | [3]; [8] -3% | [4]; [7] -2% | [4]; [8] 3% | [5]; [7] -3% | [5]; [8] -2% | [6]; [7] -9% | [6]; [8] -1%

C[n+]1cccc2c1-c1ccccc1C2=O
inactive: [1]; [7] 6% | [1]; [8] 22% | [1]; at 50.0 µM -2.25% | [2]; [7] -1% | [2]; [8] 22% | [2]; at 50.0 µM 1.6% | [3]; [7] 3% | [3]; [8] 8% | [3]; at 50.0 µM 8.15% | [4]; [7] -3% | [4]; [8] 1% | [4]; at 50.0 µM 39.5% | [5]; [7] -2% | [5]; [8] 9% | [5]; at 50.0 µM 11.1% | [6]; [7] 2% | [6]; [8] 28% | [6]; at 50.0 µM 16.1%
